# Assay results from publication PMC7862700, “An all-to-all approach to the identification of sequence-specific readers for epigenetic DNA modifications on cytosine”.
# Tests used:
# Experiment in all cases: DAPPL (digital affinity profiling via proximity ligation, sequencing); 10 mM Tris-HCl pH 7.5, 50 mM NaCl, 1 mM DTT, 4% glycerol, room temperature, 30 min; GST-TFs on glutathione beads, 16-mer random dsDNA library, 0.1% formaldehyde crosslink after washing; high values mean tight binding
# Details in all cases: protein: recombinant; tags: N-terminal GST; dsDNA, one strand shown
# FLI1 = target: T1, FLI1 (Homo sapiens, UniProt Q01543 1-452)
# T1 sequence: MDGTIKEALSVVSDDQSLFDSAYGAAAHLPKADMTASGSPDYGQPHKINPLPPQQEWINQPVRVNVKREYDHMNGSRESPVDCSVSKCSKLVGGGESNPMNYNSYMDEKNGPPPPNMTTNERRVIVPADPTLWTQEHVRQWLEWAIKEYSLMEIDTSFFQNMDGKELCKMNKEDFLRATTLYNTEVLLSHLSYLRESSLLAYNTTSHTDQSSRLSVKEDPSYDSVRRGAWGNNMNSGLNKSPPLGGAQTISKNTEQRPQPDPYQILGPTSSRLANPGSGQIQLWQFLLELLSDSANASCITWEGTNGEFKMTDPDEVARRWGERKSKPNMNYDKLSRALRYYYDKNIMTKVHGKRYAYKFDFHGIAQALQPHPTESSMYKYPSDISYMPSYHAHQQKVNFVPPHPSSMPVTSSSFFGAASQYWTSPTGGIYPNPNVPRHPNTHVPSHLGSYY
# Outline: (§1)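 Each value of binding signal is a hexamer's read frequency for a factor divided by the same hexamer's frequency in the tag-only sample. Barcoded, bead-captured GST fusions of human transcription factors made in yeast were pooled with that sample and incubated with 200 nmole of a random double-stranded 16-mer DNA library in Tris/NaCl/DTT/glycerol buffer at room temperature for 30 min. Washing, 0.1% formaldehyde crosslinking, proximity ligation, PCR and Illumina NextSeq500 sequencing followed.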
# ELK1 = target: T2, ELK1 (Homo sapiens, UniProt P19419 1-428)
# T2 sequence: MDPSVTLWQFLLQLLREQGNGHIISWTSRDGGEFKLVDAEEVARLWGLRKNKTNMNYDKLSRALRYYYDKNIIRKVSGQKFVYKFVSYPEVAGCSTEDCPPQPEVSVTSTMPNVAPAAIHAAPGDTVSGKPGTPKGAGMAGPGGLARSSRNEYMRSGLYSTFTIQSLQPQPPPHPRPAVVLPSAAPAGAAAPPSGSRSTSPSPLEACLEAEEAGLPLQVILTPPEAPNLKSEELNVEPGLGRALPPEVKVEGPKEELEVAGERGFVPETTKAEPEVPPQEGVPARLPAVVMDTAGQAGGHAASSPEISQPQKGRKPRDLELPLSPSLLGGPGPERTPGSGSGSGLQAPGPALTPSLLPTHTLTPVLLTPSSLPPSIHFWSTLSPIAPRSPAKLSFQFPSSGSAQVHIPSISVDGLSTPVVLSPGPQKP
# Outline: as §1
# GABPA = target: T3, GABPA (Homo sapiens, UniProt Q06546 1-454)
# T3 sequence: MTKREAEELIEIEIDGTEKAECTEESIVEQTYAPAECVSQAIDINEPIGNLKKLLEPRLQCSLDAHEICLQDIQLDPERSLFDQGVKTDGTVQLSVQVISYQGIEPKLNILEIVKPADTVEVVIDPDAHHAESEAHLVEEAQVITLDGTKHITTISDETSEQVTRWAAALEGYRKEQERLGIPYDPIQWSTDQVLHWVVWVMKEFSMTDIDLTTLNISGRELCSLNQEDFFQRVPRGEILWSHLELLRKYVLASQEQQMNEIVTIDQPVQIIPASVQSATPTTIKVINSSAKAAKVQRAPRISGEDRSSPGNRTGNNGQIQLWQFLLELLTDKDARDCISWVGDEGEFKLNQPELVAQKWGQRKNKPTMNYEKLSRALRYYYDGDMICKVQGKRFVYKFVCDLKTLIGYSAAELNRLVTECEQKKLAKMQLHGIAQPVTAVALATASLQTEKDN
# Outline: as §1
# ELF1 = ELF1 (Homo sapiens, UniProt P32519 1-619)
# Outline: as §1
# EHF = target: T4, EHF (Homo sapiens, UniProt Q9NZC4 1-300)
# T4 sequence: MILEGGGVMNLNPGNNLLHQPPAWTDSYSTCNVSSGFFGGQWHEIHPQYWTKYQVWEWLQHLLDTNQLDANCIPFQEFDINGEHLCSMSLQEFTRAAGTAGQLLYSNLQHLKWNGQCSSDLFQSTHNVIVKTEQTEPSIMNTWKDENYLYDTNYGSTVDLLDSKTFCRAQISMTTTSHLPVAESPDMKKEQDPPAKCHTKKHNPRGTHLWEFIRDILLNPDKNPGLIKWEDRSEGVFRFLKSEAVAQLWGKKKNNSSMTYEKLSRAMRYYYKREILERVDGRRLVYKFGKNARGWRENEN
# Outline: as §1
# SPI1 = SPI1 (Homo sapiens, UniProt P17947 1-270)
# Outline: as §1
# SPIB = SPIB (Homo sapiens, UniProt Q01892 1-262)
# Outline: as §1
# ELK3 = target: T5, ELK3 (Homo sapiens, UniProt P41970 1-407)
# T5 sequence: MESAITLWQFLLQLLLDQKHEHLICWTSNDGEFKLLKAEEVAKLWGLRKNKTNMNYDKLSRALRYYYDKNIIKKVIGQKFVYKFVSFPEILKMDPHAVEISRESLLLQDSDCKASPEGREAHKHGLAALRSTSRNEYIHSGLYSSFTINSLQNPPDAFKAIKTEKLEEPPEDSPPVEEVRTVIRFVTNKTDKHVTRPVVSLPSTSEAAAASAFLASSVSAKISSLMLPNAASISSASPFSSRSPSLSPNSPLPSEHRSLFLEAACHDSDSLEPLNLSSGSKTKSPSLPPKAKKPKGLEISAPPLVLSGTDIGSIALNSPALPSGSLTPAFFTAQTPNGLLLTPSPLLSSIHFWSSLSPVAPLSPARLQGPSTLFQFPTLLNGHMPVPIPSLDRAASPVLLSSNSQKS
# Outline: as §1
# FEV = target: T6, FEV (Homo sapiens, UniProt Q99581 1-238)
# T6 sequence: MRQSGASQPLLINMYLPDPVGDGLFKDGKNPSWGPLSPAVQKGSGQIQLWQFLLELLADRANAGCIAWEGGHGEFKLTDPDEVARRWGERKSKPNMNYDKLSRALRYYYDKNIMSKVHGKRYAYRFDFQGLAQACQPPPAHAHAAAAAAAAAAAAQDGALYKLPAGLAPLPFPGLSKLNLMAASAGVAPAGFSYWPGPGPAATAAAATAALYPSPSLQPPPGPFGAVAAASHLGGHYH
# Outline: as §1
# ETV5 = ETV5 (Homo sapiens, UniProt P41161 1-510)
# Outline: as §1
# SPIC = target: T7, SPIC (Homo sapiens, UniProt Q8N5J4 1-248)
# T7 sequence: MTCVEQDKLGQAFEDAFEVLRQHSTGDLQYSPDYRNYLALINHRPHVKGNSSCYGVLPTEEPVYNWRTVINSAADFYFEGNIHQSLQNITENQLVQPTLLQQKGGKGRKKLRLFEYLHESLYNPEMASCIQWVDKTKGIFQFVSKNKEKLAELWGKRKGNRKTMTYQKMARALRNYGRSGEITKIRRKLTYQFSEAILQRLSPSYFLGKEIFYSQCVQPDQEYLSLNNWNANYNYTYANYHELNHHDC
# Outline: as §1
# ELF4 = ELF4 (Homo sapiens, UniProt Q99607 1-663)
# Outline: as §1
# ELK4 = target: T8, ELK4 (Homo sapiens, UniProt P28324-2 1-405)
# T8 sequence: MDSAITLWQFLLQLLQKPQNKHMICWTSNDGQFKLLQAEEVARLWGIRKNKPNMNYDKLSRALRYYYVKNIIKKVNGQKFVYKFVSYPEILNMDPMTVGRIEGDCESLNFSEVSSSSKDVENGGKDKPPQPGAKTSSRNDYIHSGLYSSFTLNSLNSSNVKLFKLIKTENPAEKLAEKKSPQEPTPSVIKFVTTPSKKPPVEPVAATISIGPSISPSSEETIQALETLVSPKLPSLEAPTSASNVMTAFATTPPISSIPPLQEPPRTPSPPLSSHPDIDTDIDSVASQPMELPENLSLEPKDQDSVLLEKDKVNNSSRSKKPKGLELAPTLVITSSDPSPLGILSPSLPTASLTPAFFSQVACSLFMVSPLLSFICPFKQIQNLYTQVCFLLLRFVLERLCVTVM
# Outline: as §1
# ELF3 = target: T9, ELF3 (Homo sapiens, UniProt P78545 1-371)
# T9 sequence: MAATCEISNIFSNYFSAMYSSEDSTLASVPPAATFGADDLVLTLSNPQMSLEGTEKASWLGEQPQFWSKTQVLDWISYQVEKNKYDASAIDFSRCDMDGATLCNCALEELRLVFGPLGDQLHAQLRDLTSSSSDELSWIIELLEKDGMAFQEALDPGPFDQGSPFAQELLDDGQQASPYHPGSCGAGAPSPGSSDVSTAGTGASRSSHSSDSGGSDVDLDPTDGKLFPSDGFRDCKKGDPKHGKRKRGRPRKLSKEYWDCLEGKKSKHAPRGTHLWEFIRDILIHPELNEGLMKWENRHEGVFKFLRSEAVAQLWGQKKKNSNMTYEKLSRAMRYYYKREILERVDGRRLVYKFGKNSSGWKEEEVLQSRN
# Outline: as §1
# CRX = CRX (Homo sapiens, UniProt O43186 1-299)
# Outline: as §1
# ETV1 = ETV1 (Homo sapiens, UniProt P50549 1-477)
# Outline: as §1
# ERG = target: T10, ERG (Homo sapiens, UniProt P11308 1-479)
# T10 sequence: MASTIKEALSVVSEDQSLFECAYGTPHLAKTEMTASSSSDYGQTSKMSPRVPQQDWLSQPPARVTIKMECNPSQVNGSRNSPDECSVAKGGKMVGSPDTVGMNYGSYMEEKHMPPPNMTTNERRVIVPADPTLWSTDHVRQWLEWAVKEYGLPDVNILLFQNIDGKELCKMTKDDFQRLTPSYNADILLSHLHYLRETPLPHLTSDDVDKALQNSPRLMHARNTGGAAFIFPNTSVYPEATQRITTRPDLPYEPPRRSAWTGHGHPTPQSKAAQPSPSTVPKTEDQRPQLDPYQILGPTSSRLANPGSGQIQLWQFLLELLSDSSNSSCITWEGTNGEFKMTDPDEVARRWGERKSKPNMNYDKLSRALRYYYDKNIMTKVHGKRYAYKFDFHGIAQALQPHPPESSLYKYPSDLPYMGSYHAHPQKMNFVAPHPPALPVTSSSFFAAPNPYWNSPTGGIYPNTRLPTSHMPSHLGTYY
# Outline: as §1
# ETV2 = target: T11, ETV2 (Homo sapiens, UniProt O00321 1-342)
# T11 sequence: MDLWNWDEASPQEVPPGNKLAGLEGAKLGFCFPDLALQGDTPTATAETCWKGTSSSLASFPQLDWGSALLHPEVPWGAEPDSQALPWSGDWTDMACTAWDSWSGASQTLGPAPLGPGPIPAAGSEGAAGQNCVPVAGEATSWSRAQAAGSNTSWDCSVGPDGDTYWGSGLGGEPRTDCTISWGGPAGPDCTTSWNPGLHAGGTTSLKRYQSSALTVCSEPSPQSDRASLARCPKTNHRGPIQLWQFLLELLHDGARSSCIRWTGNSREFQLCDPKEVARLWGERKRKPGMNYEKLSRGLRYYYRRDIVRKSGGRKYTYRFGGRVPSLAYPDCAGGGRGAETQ
# Outline: as §1
# Chain of ELF1 (P32519 whole entry): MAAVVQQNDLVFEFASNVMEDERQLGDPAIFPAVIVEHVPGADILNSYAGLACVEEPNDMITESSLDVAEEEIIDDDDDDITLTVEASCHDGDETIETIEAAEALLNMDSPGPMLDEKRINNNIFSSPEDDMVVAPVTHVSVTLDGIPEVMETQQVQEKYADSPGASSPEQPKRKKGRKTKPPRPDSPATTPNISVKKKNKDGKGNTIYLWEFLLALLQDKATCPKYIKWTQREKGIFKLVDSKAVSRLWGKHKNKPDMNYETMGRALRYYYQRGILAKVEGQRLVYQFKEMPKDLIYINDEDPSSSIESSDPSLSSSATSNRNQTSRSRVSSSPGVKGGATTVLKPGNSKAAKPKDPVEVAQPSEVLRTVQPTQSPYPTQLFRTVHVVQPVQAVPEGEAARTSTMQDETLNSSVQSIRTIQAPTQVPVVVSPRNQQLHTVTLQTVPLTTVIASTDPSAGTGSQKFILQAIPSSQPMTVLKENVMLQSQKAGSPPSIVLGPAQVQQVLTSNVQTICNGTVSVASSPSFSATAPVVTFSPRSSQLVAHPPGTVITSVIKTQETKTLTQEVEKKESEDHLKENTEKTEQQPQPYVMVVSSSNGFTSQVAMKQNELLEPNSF
# Chain of ELF4 (Q99607 whole entry): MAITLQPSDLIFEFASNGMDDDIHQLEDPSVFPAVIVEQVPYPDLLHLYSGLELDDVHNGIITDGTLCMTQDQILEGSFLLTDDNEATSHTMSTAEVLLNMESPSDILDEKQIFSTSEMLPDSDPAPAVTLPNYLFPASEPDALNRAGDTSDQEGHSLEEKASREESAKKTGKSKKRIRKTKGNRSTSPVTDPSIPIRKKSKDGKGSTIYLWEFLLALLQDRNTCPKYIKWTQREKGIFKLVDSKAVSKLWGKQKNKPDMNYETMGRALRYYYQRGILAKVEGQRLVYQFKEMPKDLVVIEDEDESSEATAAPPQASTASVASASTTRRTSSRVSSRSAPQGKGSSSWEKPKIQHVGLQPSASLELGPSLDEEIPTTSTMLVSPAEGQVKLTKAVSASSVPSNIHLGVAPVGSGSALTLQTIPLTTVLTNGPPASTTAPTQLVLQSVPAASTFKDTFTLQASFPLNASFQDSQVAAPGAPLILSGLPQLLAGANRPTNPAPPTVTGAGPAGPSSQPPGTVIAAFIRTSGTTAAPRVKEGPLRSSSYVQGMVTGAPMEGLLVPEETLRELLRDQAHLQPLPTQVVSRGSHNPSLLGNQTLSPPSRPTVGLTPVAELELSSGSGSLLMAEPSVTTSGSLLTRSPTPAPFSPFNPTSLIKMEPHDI
# Chain of ETV5 (P41161 whole entry): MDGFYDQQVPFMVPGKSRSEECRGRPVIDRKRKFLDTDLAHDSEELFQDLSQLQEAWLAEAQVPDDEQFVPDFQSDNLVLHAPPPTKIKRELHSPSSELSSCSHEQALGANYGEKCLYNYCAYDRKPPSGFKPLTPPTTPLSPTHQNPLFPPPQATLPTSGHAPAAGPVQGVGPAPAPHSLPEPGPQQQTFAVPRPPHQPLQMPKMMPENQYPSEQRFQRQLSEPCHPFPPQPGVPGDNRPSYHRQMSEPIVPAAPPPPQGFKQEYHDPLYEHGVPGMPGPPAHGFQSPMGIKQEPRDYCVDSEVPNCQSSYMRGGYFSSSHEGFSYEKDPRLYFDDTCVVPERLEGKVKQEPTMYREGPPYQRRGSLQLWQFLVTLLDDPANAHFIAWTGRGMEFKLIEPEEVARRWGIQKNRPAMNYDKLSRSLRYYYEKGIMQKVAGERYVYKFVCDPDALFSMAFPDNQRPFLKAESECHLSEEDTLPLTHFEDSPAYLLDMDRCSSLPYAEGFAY
# Chain of SPIB (Q01892 whole entry): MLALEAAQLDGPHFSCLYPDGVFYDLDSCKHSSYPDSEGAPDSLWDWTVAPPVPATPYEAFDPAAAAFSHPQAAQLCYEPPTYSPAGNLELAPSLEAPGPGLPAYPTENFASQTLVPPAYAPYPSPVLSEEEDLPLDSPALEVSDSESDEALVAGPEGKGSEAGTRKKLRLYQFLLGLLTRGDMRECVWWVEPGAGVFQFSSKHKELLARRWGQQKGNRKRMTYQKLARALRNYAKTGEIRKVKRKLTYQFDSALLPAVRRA
# Chain of CRX (O43186 whole entry): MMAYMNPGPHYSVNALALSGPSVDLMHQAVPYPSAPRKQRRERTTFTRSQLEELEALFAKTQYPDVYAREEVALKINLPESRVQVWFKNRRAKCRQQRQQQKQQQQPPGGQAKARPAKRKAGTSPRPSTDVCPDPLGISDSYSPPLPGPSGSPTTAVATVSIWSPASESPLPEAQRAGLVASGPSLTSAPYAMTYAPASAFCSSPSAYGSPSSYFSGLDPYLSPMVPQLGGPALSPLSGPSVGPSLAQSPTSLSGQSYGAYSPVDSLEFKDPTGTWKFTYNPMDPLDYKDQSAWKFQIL
# Chain of ETV1 (P50549 whole entry): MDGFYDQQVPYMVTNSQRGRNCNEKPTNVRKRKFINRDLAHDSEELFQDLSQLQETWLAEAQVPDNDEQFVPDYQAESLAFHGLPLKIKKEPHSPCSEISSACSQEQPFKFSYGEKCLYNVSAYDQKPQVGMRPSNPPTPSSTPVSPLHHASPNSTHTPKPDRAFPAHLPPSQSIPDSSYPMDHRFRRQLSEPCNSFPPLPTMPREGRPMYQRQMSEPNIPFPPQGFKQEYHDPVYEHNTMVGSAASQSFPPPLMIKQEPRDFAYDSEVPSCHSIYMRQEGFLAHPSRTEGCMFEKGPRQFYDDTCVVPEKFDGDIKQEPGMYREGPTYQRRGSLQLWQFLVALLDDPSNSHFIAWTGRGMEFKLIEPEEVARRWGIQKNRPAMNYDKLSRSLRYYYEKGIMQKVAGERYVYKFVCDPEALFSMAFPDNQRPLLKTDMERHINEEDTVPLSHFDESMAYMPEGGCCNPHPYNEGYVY
Sequence,binding signal (FLI1),binding signal (ELK1),binding signal (GABPA),binding signal (ELF1),binding signal (EHF),binding signal (SPI1),binding signal (SPIB),binding signal (ELK3),binding signal (FEV),binding signal (ETV5),binding signal (SPIC),binding signal (ELF4),binding signal (ELK4),binding signal (ELF3),binding signal (CRX),binding signal (ETV1),binding signal (ERG),binding signal (ETV2)
TTGGGT,"1.02 fold enrichment (6-mer frequency, TF over GST control)","1.13 fold enrichment (6-mer frequency, TF over GST control)","1.22 fold enrichment (6-mer frequency, TF over GST control)","1.09 fold enrichment (6-mer frequency, TF over GST control)","1.04 fold enrichment (6-mer frequency, TF over GST control)","1.02 fold enrichment (6-mer frequency, TF over GST control)","1.05 fold enrichment (6-mer frequency, TF over GST control)","1.16 fold enrichment (6-mer frequency, TF over GST control)","1.07 fold enrichment (6-mer frequency, TF over GST control)","1.04 fold enrichment (6-mer frequency, TF over GST control)","1.07 fold enrichment (6-mer frequency, TF over GST control)","1.08 fold enrichment (6-mer frequency, TF over GST control)","1.09 fold enrichment (6-mer frequency, TF over GST control)","1.14 fold enrichment (6-mer frequency, TF over GST control)","1.07 fold enrichment (6-mer frequency, TF over GST control)","1.06 fold enrichment (6-mer frequency, TF over GST control)",,
CATGGG,"1.04 fold enrichment (6-mer frequency, TF over GST control)","1.07 fold enrichment (6-mer frequency, TF over GST control)","1.04 fold enrichment (6-mer frequency, TF over GST control)","1.05 fold enrichment (6-mer frequency, TF over GST control)","1.03 fold enrichment (6-mer frequency, TF over GST control)","1.03 fold enrichment (6-mer frequency, TF over GST control)",,"1.09 fold enrichment (6-mer frequency, TF over GST control)",,"1.01 fold enrichment (6-mer frequency, TF over GST control)","1.05 fold enrichment (6-mer frequency, TF over GST control)","1 fold enrichment (6-mer frequency, TF over GST control)","1.02 fold enrichment (6-mer frequency, TF over GST control)",,,,"1.07 fold enrichment (6-mer frequency, TF over GST control)","1.04 fold enrichment (6-mer frequency, TF over GST control)"
